Source: PubChem (National Center for Advancing Translational Sciences (NCATS))
Pf Dd2 growth = blocks in vitro growth of P. falciparum Dd2; P. falciparum Dd2 growth, SYBR Green, 72 h; Potency, µM (titrated, usually from 28.9 µM), for the others: at the top dose activity, negative = inhibition, usual class: inhibitors; actives 4.3% (n = 120,000); active = well fitted inhibition curve with a large enough effect;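 also: plate controls were DMSO vehicle for no effect and reference drug for full effect; nearly all actives have a fitted effect of over 65% in size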
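Readout: SYBR Green fluorescence, 485 nm excitation, 535 nm emission, after ~16 h lysis at 37C. Before that, Dd2-infected red cells (2.5% hematocrit) grew 72 h with compound, 29 uM top final concentration.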
Numbers without * were called inactive; i = inactive; [ ] = remark or other dose. This is one part of a sample in which hits are shown more often than they occur. Potency is read from the fitted curve at half-maximal effect.

SMILES | Pf Dd2 growth
CCn1cc(S(=O)(=O)c2ccccc2)c(=O)c2cc(F)c(N3CCN(c4ccccc4)CC3)cc21 | 3.2µM*
O=C1CCN(S(=O)(=O)c2ccccc2)CCCN(S(=O)(=O)c2ccc3c(c2)CCC3)CCN1 | 3.5µM*
COc1cccc(CNC(=O)c2ccc(Cn3c(SCc4ccccc4)nc4cccnc43)cc2)c1 | 10µM*
CCN1CC(CNc2nccc(-c3c(C)nn(C)c3C)n2)CC1=O (centres undefined) | -2%
COCc1cc(N2CCc3onc(-c4cccc5ccccc45)c3C2)ncn1 | 14µM*
Cn1c(C(=O)NC2CCN(Cc3ccccc3)CC2)cc2c1CCN(Cc1ccccc1)C2 | -19%
CC#CCn1cc2c3c(cccc31)[C@H](CC(C)C)N[C@H](C(=O)OC)C2 | i
O=C(c1nnn2cc(-c3ccc(F)cc3)[nH]c(=O)c12)N1CCCCC1 | -1%
CC1=C[C@@H](CNCCN2CCOCC2)[C@H](C(C)C)C[C@H]1Cc1nnc(-c2ccccc2)o1 | 4µM*
O=C(O)CCCC(=O)N1Cc2ccccc2CC2(CCCN(CC3CCCCC3)C2)C1 (centres undefined) | 6%
Cc1ccccc1-n1c(/C=C/c2ccccc2F)nc2ccccc2c1=O | 10µM*
COc1ccccc1OCCNC(=O)C1CCCCC(=O)N1 (centres undefined) | 0%
CC(NC(=O)c1ccc(CSc2nc3ccncc3n2Cc2ccc(F)cc2)cc1)c1ccccc1 (centres undefined) | 8.9µM*
O=C(O)c1ccc2c(c1)N(S(=O)(=O)c1ccccc1F)CC2 | 28%
CCOC(=O)c1ccccc1Nc1cc(C)nc2nc(-c3ccco3)nn12 | 10µM*
O=C(NC1CCCC1)N1CCC2(CC1)CC(N(Cc1ccc(F)cc1)C1CC1)CCO2 (centres undefined) | 4.5µM*
Cc1cc(CN(C)c2cc(C3CC(N)C3)nc(N)n2)no1 (centres undefined) | -5%
COCCCNC(=O)c1c(C)oc2c1CN(Cc1ccc(F)cc1)CC2 | -23%
Cc1nc(CN2C[C@H](C(=O)Nc3ccc(F)cc3)C[C@@H]2c2ccc(F)cc2)cs1 | -26%[44.1 µM]
COCC(=O)NCC1(COc2cccnc2)C[C@@H](O)[C@@H](O)C1 (some centres undefined) | 16%[44.1 µM]
COc1ccc2c(CNCCc3ccco3)c(C(=O)O)n(Cc3ccc(C)cc3)c2c1 | i
CC(=O)N1Cc2ccccc2CC2(CCN(CC3CCNCC3)C2)C1 (centres undefined) | 13%
CC(C)CNC(=O)C1CCc2ncc(-c3ccsc3)n2C1 (centres undefined) | i
COCC(=O)N1CCC(N2C(=O)C3(CCCCC3)C2c2ccccc2)CC1 (centres undefined) | -30%
O=C(Nc1ccc(Cl)cc1)N1Cc2[nH]cnc2C[C@H]1c1nc(-c2ccc(F)c(Cl)c2)no1 | i
SMILES | Pf Dd2 growth
CCN(CC)C(=O)c1sc2c(c1C)c(=O)n(-c1ccc(C)c(C)c1)c(=O)n2Cc1cccc(Cl)c1 | -6%
CC(C)C(=O)N1CCCC2(CNS(=O)(=O)c3cccnc3O2)C1 (centres undefined) | 13%
O=C(NC1CCN(c2cc(-c3ccc(F)cc3)[nH]n2)C1)c1ccc(F)cc1Cl (centres undefined) | i
O=C1NCCOCCCN(C(=O)COc2ccccc2)[C@H]2CCCC[C@@H]12 | -18%
COc1ccc(NC(=O)Cn2c(=O)c(-c3noc(C)n3)c3n(c2=O)CCCC3)cc1 | 16%
COc1ccc2c(CNCCc3cccs3)c(C(=O)O)n(Cc3cccc(F)c3)c2c1 | i
CCc1ccccc1-n1nc(-c2c(C)nc3scc(CC(=O)NCc4ccco4)n3c2=O)cc1C | -8%
COc1ccc(-c2noc([C@@H](C)NC(=O)c3cc(C)oc3C)c2C(=O)O)cc1 | 23%[44.1 µM]
COc1cc(=O)n2c(c1C(=O)N1CCN(c3ccccc3C)CC1)CCCC2 | -9%
O=C(Cn1nnc(-c2ccc(Cl)cc2)n1)NCc1ccc(F)cc1 | -4%
COc1ccc(C(=O)N2CCCC(CO)CCNC(=O)CC2)cc1 (centres undefined) | -17%
CC[C@H]1CN(C(=O)c2ccnc(Cl)c2)CC[C@H]1CC(=O)NCc1cccc2ccccc12 | 31%
COc1ccc(S(=O)(=O)N2CCCN(C)c3ccccc32)cc1 | -26%
Cc1cccc(OCC(=O)NC2CCc3nn(CC4CC4)c(=O)n3CC2)c1 (centres undefined) | -16%
O=C(CCc1ccccc1)N1CCC[C@H]1c1nc(-c2ccccc2Cl)no1 | -6%
Cc1ccc(-c2nnc(C3CN(C(=O)c4cccc(F)c4)CC34CCOCC4)o2)cc1 (centres undefined) | 4µM*
O=C(Cn1nc2c(cc1=O)CCCC2)NCc1ccccn1 | 6%
COC(=O)c1ccc(C2Nc3c(C)cccc3-c3cc(C)nn32)cc1 (centres undefined) | 0.45µM*
CC(=O)N1CCCc2cc(S(=O)(=O)N3CCC(C(=O)Nc4c(C)cccc4C)CC3)ccc21 | -9%
CCS(=O)(=O)N1CCCN(C)c2ccccc21 | -19%
OCCCn1cnc2cc(-n3ccnc3-c3cc4n(n3)CCNC4)ccc21 | 1%
COc1ccc(C(=O)N2CCOC(CCCC(C)C)C2)o1 (centres undefined) | -23%
